The text below walks through data of PubChem BioAssay (Tox21).

Where “and” joins values, the source holds several entries; their conditions need not be identical. Equal values may be shown once. Results filed as inconclusive are left out. The source holds several records for some structures; these can differ, active in one and inactive in another. Calls of active or inactive are those of the source. Unless noted, calls come from the whole dose curve; as a rule, active = well fitted curve in the direction sought with a large enough effect in the repeat runs; inconclusive = weak or mixed curves; inactive = no such curve, though single readings can be large; an effect the other way counts as inactive or inconclusive.

A short description of assay [1]: qHTS assay to identify small molecule agonists of the progesterone receptor (PR) signaling pathway - cell viability counter screen (AID 1346799; calls by dose curve; note: nearly all actives have a fitted effect of over 45% in size; note: potency is the fitted concentration of half-maximal effect). The procedure, abridged:
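Multiplexed viability read: CellTiter-Glo luminescence, 30 min RT, following LiveBLAzer FRET measurement on PR-UAS-bla HEK293T cells exposed to compounds 16 hr.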

Assay [2] is described as follows: qHTS assay to identify small molecule antagonists of the TGF-beta/Smad signaling pathway - cell viability counter screen (AID 1346824). Note: nearly all actives have a fitted effect of over 50% in size. In outline:
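Cytotoxicity counter-screen run in the same wells as the beta-lactamase Smad reporter read: CellTiter-Glo luminescence after 30 min at room temperature. HEK 293T SBE-bla cells had 5 hr compound exposure at 37 C with TGF-beta1 (0.25 ng/mL stock).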

The nature of assay [3]: qHTS assay to identify small molecule agonists of the TGF-beta/Smad signaling pathway - cell viability counter screen (AID 1346829). Note: top concentration of the series differs between compounds; nearly all actives have a fitted effect of over 45% in size. In outline: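 Tox21 qHTS format: SBE-bla HEK 293T cells treated with DMSO-dissolved compounds for 5 hr; CellTiter-Glo luminescence after 30 min at room temperature.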
The nature of assay [4]: qHTS assay to identify small molecule agonists of the TGF-beta/Smad signaling pathway (AID 1346859; active = well fitted activation curve with a large enough effect in the signal ratio in the repeat runs, not every such curve was filed as active; the % refers to the signal ratio; note: series mostly up to about 77 µM). In outline:
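Screening used HEK 293T SBE-bla cells at 4,000/well. Test agents: 5 hr, 37 C. Detection: FRET substrate, 2 hr RT, then excitation 405 nm with emissions at 460 and 530 nm.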

Assay [5] deals with Thyrotropin-releasing hormone receptor (Homo sapiens) (UniProt P34981). Description: qHTS assay to identify small molecule agonists of the thyrotropin-releasing hormone receptor (TRHR) signaling pathway (AID 1346891; calls by dose curve; note: series mostly up to about 58 µM). In outline:
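Readout was intracellular calcium fluorescence in TRHR-Hek293 cells. Cells were incubated 18 h, dye-loaded 2 h at 37 °C, and treated with compound in agonist mode.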

The nature of assay [6]: Human pregnane X receptor (PXR) small molecule agonists, qHTS cell viability counter screen (AID 1346977). Note: nearly all actives have a fitted effect of over 50% in size. Note: potency is the fitted concentration of half-maximal effect. The procedure, abridged:
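In each well, the PXR reporter HepG2 line was checked for viability: CellTiter-Fluor reagent added 23hr post-dosing, fluorescence read after 1hr incubation at 37C.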

The nature of assay [7]: Caspase-3/7 induction in HepG2 cells by small molecules, qHTS assay (AID 1346978). Note: nearly all actives have a fitted effect of over 15% in size. Note: potency is the fitted concentration of half-maximal effect. In outline:
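Caspase-3/7 induction was measured by Caspase-Glo 3/7 luminescence (30 min, room temperature) after a 17 hr compound exposure of wild-type HepG2 cells seeded at 2,000 per well and pre-incubated 5 hr.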

The nature of assay [8]: Caspase-3/7 induction in CHO-K1 cells by small molecules, qHTS cell viability counter screen (AID 1346979). Note: nearly all actives have a fitted effect of over 35% in size. Note: potency is the fitted concentration of half-maximal effect. In outline: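 Following a 5hr settling period, CHO-K1 cells at 1,500 per well received DMSO-dissolved compounds. Cell viability was quantified 16hr later by CellTiter-Fluor fluorescence, measured after 1hr with reagent at 37C.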
A short description of assay [9]: Caspase-3/7 induction in CHO-K1 cells by small molecules, qHTS assay (AID 1346980). Note: nearly all actives have a fitted effect of over 15% in size. The procedure, abridged:
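Luminescent Caspase-Glo 3/7 read (30min, room temperature) quantified apoptosis induction. Cells were wild-type CHO-K1, treated with compound for 17hr at 37 C and 5% CO2.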

Assay [10] is described as follows: Caspase-3/7 induction in HepG2 cells by small molecules, qHTS cell viability counter screen (AID 1346981). For activity change, negative = cytotoxicity: series mostly up to about 92 µM. Note: nearly all actives have a fitted effect of over 30% in size. Note: potency is the fitted concentration of half-maximal effect. The procedure, abridged: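 In this quantitative HTS counter screen, compounds delivered in DMSO were left on unmodified HepG2 cells for 16 hr at 37 C. Viability was then determined fluorometrically with CellTiter-Fluor, in parallel with caspase-3/7 induction in the same wells.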

For assay [11], the target named is Nuclear receptor subfamily 1 group I member 2 (Homo sapiens) (UniProt O75469). Briefly: Human pregnane X receptor (PXR) small molecule agonists, qHTS assay (AID 1346982). Note: nearly all actives have a fitted effect of over 35% in size. Note: potency is the fitted concentration of half-maximal effect. In outline:
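Reporter HepG2 cells expressing PXR-Luc are cultured in charcoal-stripped FBS (5%), treated with compounds for 24 hr at 37 C, and assayed by ONE-Glo luminescence after 30 min at room temperature.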

Assay [12] addresses Cytochrome P450 2D6 (Homo sapiens) (UniProt P10635). Briefly: Cytochrome P450 Family 2 Subfamily D Member 6 (CYP2D6) small molecule antagonists: luciferase reporter qHTS assay (AID 1671196). Note: nearly all actives have a fitted effect of over 50% in size. Note: potency is the fitted concentration of half-maximal effect. In outline:
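Test chemicals meet CYP2D6 plus proluciferin substrate (10 min, RT); NADPH regenerating solution then drives turnover for 1 h. Detection reagent halts the reaction; luminescence measured after 20 min.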

Assay [13] has as its target Cytochrome P450 2C19 (Homo sapiens) (UniProt P33261). Briefly: Cytochrome P450 Family 2 Subfamily C Member 19 (CYP2C19) small molecule antagonists: luciferase reporter qHTS assay (AID 1671197). Note: nearly all actives have a fitted effect of over 65% in size. Note: potency is the fitted concentration of half-maximal effect. In outline:
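Relative luminescence units recorded 20 min after the detection reagent stopped a 1 h, 37C CYP2C19 reaction on proluciferin substrate, which was started by NADPH regeneration following 10 min room-temperature compound preincubation; ketoconazole positive control.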

Assay [14] addresses Cytochrome P450 2C9 (Homo sapiens) (UniProt P11712). Briefly: Cytochrome P450 Family 2 Subfamily C Member 9 (CYP2C9) small molecule antagonists: luciferase reporter qHTS assay (AID 1671198). Note: nearly all actives have a fitted effect of over 50% in size. Note: potency is the fitted concentration of half-maximal effect. The procedure, abridged:
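Enzyme-substrate mix preincubated with compound 10 min at room temperature; reaction started with NADPH regeneration solution, 1 h 37C. Luminescent luciferin product read after 20 min detection reagent.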

The target in assay [15] is Cytochrome P450 1A2 (Homo sapiens) (UniProt P05177). Briefly: Cytochrome P450 Family 1 Subfamily A Member 2 (CYP1A2) small molecule antagonists: luciferase reporter qHTS assay (AID 1671199). Note: nearly all actives have a fitted effect of over 50% in size. Note: potency is the fitted concentration of half-maximal effect. In outline: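 Steps: enzyme-substrate mix dispensed; test compounds and furafylline control pinned in; 10 min room temperature; NADPH regeneration solution added, 1 h; reaction stopped with luciferin detection reagent; luminescence read after 20 min.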

Assay [16] can be described thus: qHTS assay to identify small molecule antagonists of the progesterone receptor (PR) signaling pathway - cell viability counter screen (AID 1346798). The procedure, abridged:
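In the same plates used for the beta-lactamase readout, cell viability of compound- and R5020-treated PR-UAS-bla HEK293T cells (16 hr, 37C) was assessed by CellTiter-Glo luminescence.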

Assay [17] concerns the target Thyrotropin-releasing hormone receptor (Homo sapiens) (UniProt P34981). Briefly: qHTS assay to identify small molecule antagonists of the thyrotropin-releasing hormone receptor (TRHR) signaling pathway (AID 1346877; active = well fitted inhibition curve with a large enough effect in the repeat runs, not every such curve was filed as active; note: series mostly up to about 51 µM). The procedure, abridged: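 Kinetic fluorescence (3 min, 1 s resolution) following stimulation with TRH at 1 nM final; HEK293 cells bearing human TRHR; 5 min compound preincubation at RT; concentration-response over 15 points, triplicates.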

Assay [18] addresses Nuclear receptor subfamily 1 group I member 2 (Rattus norvegicus) (UniProt Q9R1A7). Briefly: Rat pregnane X receptor (rPXR) activation by small molecules, qHTS assay (AID 1346983). Note: nearly all actives have a fitted effect of over 20% in size. The conditions noted are these: rPXR luciferase reporter cells, One-Glo luminescence, 24 h; max activation: stronger effect = higher value. The procedure, abridged: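 Luminescent readout (One-Glo luciferase, 30 min room temperature) followed 24 hr compound treatment at 37 C of rPXR cells plated 2,000 per well and preincubated 5hr; qHTS format with compounds delivered in DMSO.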

Assay [19] addresses Nuclear receptor subfamily 1 group I member 2 (Homo sapiens) (UniProt O75469). Description: Human pregnane X receptor (PXR) activation by small molecules, qHTS assay (AID 1346985). Note: nearly all actives have a fitted effect of over 40% in size. The procedure, abridged:
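DPX-2 cells (HepG2 co-transfected with a PXR response element and a CYP3A4-promoter luciferase construct) were seeded at 2,000 per well, rested 5 hr at 37C, then exposed to DMSO-dissolved compounds for 24 hr. Activation was read as luciferase luminescence.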
% is set by controls: 0 for no effect and ±100 for the full control effect.

Cytochrome P450 2C9 (Homo sapiens), sequence (P11712 whole entry, looked up): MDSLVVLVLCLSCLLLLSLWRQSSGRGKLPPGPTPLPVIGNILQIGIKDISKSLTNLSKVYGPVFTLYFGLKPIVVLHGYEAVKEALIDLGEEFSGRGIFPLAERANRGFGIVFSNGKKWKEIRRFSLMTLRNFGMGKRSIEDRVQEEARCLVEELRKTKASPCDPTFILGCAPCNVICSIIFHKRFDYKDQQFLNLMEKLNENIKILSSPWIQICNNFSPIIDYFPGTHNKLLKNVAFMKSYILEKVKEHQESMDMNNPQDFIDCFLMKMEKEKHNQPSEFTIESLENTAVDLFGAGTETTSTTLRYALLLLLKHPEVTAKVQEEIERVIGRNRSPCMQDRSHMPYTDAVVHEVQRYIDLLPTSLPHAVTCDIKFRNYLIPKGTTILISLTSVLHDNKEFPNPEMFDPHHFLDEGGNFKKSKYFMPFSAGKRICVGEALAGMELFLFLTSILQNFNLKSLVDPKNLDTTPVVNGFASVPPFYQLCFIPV
Thyrotropin-releasing hormone receptor (Homo sapiens), sequence (P34981 whole entry, looked up): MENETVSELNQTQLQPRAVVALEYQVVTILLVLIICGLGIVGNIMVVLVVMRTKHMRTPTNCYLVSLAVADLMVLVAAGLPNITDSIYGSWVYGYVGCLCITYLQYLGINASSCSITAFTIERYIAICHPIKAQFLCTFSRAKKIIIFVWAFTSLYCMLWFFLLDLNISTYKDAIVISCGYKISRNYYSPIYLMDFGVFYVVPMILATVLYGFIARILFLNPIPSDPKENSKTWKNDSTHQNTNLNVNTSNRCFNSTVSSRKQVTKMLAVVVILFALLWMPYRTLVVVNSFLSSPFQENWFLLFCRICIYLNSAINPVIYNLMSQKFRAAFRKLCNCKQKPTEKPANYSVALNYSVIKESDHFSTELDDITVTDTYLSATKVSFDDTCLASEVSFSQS
Cytochrome P450 2D6 (Homo sapiens), sequence (P10635 whole entry, looked up): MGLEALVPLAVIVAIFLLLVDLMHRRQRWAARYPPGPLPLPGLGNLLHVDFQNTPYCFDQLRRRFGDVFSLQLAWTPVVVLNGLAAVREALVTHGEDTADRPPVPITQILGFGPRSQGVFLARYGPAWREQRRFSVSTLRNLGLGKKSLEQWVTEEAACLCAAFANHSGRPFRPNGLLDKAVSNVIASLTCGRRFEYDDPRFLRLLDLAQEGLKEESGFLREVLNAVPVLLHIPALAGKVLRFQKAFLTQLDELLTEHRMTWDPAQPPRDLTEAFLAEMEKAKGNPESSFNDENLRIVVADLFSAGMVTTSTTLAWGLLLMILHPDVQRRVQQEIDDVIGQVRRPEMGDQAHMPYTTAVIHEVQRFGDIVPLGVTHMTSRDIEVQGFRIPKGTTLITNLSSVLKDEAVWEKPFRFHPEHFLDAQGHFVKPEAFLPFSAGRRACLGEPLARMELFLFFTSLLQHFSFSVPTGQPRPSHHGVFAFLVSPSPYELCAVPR
Cytochrome P450 1A2 (Homo sapiens), sequence (P05177 whole entry, looked up): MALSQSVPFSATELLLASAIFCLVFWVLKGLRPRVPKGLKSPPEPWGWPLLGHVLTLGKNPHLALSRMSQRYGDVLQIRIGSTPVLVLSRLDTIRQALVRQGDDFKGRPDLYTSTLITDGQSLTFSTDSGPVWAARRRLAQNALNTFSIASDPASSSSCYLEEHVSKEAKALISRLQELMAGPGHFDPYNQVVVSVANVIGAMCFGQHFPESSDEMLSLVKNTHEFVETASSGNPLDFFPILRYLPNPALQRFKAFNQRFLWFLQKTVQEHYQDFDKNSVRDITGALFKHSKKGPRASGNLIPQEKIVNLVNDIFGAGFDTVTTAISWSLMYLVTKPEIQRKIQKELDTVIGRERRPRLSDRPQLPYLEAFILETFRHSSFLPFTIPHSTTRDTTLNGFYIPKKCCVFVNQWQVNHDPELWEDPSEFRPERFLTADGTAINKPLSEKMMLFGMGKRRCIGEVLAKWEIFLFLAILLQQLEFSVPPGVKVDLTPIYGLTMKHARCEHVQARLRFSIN
Cytochrome P450 2C19 (Homo sapiens), sequence (P33261 whole entry, looked up): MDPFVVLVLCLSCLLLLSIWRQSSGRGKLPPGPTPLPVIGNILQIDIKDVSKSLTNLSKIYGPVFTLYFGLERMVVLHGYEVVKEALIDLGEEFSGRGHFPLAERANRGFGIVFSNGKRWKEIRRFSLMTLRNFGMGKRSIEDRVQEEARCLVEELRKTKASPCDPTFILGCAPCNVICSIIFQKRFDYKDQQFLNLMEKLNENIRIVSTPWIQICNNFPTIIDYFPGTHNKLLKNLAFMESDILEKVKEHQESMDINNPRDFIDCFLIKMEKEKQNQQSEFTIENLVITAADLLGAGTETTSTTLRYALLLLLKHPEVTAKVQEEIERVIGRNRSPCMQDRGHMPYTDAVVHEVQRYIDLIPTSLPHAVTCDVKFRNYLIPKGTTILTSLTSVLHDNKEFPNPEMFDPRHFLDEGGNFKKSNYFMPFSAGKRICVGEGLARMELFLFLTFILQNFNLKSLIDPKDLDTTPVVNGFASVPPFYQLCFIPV
Nuclear receptor subfamily 1 group I member 2 (Homo sapiens), sequence (O75469 whole entry, looked up): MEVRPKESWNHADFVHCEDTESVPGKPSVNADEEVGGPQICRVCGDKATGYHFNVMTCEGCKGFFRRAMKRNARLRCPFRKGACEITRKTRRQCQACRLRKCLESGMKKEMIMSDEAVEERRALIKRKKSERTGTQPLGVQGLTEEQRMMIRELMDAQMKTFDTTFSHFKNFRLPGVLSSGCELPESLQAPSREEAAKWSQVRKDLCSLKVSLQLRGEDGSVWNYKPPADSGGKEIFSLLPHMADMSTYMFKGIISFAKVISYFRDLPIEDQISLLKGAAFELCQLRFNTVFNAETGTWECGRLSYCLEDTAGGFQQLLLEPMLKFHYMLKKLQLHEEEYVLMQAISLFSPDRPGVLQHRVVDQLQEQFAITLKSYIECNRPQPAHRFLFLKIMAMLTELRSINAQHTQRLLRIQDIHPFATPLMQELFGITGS
Nuclear receptor subfamily 1 group I member 2 (Rattus norvegicus), sequence (Q9R1A7 whole entry, looked up): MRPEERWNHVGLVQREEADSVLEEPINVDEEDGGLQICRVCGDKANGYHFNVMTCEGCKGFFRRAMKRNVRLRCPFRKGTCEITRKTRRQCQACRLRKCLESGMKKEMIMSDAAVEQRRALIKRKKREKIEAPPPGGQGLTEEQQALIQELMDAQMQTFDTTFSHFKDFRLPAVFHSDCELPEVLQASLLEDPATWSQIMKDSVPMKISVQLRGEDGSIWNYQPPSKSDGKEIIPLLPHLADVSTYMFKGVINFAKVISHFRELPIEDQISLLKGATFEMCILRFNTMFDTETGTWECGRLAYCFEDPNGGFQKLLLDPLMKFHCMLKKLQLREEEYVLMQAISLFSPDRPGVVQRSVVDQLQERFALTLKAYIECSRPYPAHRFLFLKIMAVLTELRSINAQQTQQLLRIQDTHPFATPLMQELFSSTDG

On to `C=C(C)C(=O)O[C@H]1C[C@@H]2CC[C@@]1(C)C2(C)C`, for which the Potency in assay [1] was 8.58 µM (active) and inactive; in [13], 17.7 µM (active) and inactive. The Potency entry in assay [2], in [3], in assay [6], in assay [7], in assay [8] and in assay [10] was “inactive” throughout. Besides, the Potency result in assay [11], in assay [12], in assay [14] and in [15] was “inactive” throughout. The outcome in assay [4], in [5] and in [9] was inactive.
`C[C@H]1C[C@H]2[C@@H]3CCC4=CC(=O)C=C[C@]4(C)[C@@]3(F)[C@@H](O)C[C@]2(C)[C@@]1(O)C(=O)CO`: the Potency entry in assay [16], in assay [2], in assay [3], in assay [6], in assay [7] and in assay [8] was “inactive” throughout. In addition, the Potency entry in assay [10] was “inactive”. Besides, the compound was classed as inactive in assay [4] and in assay [9]. The Potency in assay [15] is 22.4 µM (active) and inactive.
For the compound `O=P(OC(CCl)CCl)(OC(CCl)CCl)OC(CCl)CCl`, the Potency entry in [16], in [2], in assay [3] and in assay [7] was “inactive” in each case. Besides, the outcome in assay [4] and in [9] was inactive. The Potency is 39.8 µM (active) and inactive in assay [6]; 30.5 µM (active) in assay [8]; 30.5 µM (active) in assay [10]; 34.2 µM (active) and 6.11 µM (active) in [11]; 39.7 µM (active) and 35.6 µM (active) in assay [12]; 7.06 µM (active) and 35.6 µM (active) in [13]. In addition, the Potency in [14] is 35.4 µM (active) and 35.6 µM (active); in assay [15], 35.4 µM (active) and 31.7 µM (active).
Regarding `Cc1cccc(O)c1`, the Potency entry in assay [16], in assay [1], in assay [2], in assay [3], in [6] and in [7] was “inactive” throughout. Moreover, the Potency result in assay [8], in assay [10], in assay [11], in [12], in [13] and in [14] was “inactive” each time. The compound was called inactive in assay [4] and in [9].
In the case of `CCCSc1ccc2nc(NC(=O)OC)[nH]c2c1`, the Potency entry in assay [1], in [2], in assay [3], in assay [6], in assay [10] and in assay [12] was “inactive” in each case. Further, the Potency entry in assay [13] was “inactive”. In addition, the call in assay [4], in assay [5] and in [9] was inactive. The Potency in assay [7] is 0.969 µM (active); in [15], 5.64 µM (active) and 5.75 µM (active).
Regarding `ON=C1CCCCC1`, the Potency entry in assay [16], in [1], in assay [2], in [3], in [6] and in assay [7] was “inactive” throughout. Moreover, the Potency entry in [8], in assay [10], in assay [11], in assay [12] and in assay [14] was “inactive” in each case. The compound was classed as inactive in assay [4] and in assay [9]. For the same compound, the Potency in [13] is 32 µM (active) and inactive; in [15] it was 32 µM (active) and inactive.
Take `CCCCCCOCCO`: the Potency entry in assay [16], in assay [1], in assay [2], in assay [3], in [6] and in [7] was “inactive” in each case. In addition, the Potency entry in [8], in assay [10], in [11], in assay [12], in [13] and in assay [14] was “inactive” in each case. The Potency result in assay [15] is “inactive”. The result in assay [4] and in assay [9] was inactive.
Consider `CCN(CC)CCCC(C)Nc1ccnc2cc(Cl)ccc12` (centres undefined), for which the activity change, negative = cytotoxicity in [16] is 3.8% [at 8.39 µM] (inactive); in assay [3], -0.0742% [at 6.97 µM] (inactive) and -3.92% [at 15.8 µM] (inactive); in [6] it was -20.8% [at 8.39 µM] (inactive); in assay [8] it was -0.939% [at 8.39 µM] (inactive) and -3.64% [at 19 µM] (inactive); in [10], -14.1% [at 8.39 µM] (inactive) and -16.1% [at 19 µM] (inactive). The activation was 1.95% [at 6.97 µM] (inactive) and -1.03% [at 15.8 µM] (inactive) in assay [4]; 0.225% [at 5.23 µM] (inactive) and -0.0196% [at 11.8 µM] (inactive) in [5]; 3.19% [at 8.39 µM] (inactive) and -3.77% [at 19 µM] (inactive) in [11]. Moreover, the activity, negative = inhibition in [17] was 0.384% [at 4.65 µM] (inactive) and -4.99% [at 10.5 µM] (inactive). Also, in assay [6], the Potency is 13 µM (active). The caspase activation in assay [7] was 1.19% [at 8.39 µM] (inactive) and -0.361% [at 19 µM] (inactive). Also, in [9], the caspase-3/7 activation is 0.759% [at 8.39 µM] (inactive) and -0.715% [at 19 µM] (inactive). In addition, the max activation in assay [18] is -1.5% (inactive). In assay [19], the Potency entry was “inactive”.
